Values joined by “and” are separate entries in the source; they are usually repeats but may differ in a detail not shown here. Identical values can stand only once. The whole screen tested about 5,500 compounds, of which about 2,000 (36%) were called active. Roughly 18% stayed inconclusive and do not appear here. Rule as the data show it: active = normalized growth mostly below about 0.91 (no sharp cut-off); inconclusive = no clear call, values can overlap the other calls; inactive = mostly above about 0.92. Some of the results follow.
Experiment: chemical genetic growth profiling, strain panel (AID 1159580);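 also: tested at 20 µM; growth read once vehicle control cultures reached saturation at 30 °C; 1 = growth at the plate median or of vehicle wells; lower values mean less growth of the strain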
Conditions: growth OD

Measured: normalized growth

CCC(C)C(=O)OC1[C@@H]2CC3=C4CC(=O)O[C@@H](c5ccoc5)[C@]4(C)CCC3[C@@](C)(C2=O)[C@@H](CC(=O)OC)C1(C)C (stereo partly specified)
inactive: S. cerevisiae deletion strains, locus YAL021C, strain ccr4, stronger effect = lower value 1.02 | S. cerevisiae deletion strains, locus YAL026C, strain drs2, stronger effect = lower value 1.01 | S. cerevisiae deletion strains, locus YAL030W, strain snc1, stronger effect = lower value 1.01 | S. cerevisiae deletion strains, locus YBL061C, strain skt5, stronger effect = lower value 1.01 | S. cerevisiae deletion strains, locus YBR009C, strain hhf1, stronger effect = lower value 1.01 | S. cerevisiae deletion strains, locus YBR021W, strain FUR4, stronger effect = lower value 1 | S. cerevisiae deletion strains, locus YBR023C, strain chs3, stronger effect = lower value 1 | S. cerevisiae deletion strains, locus YBR171W, strain sec66, stronger effect = lower value 1.01 | S. cerevisiae deletion strains, locus YBR229C, strain ROT2, stronger effect = lower value 0.999 | S. cerevisiae deletion strains, locus YBR231C, strain swc5, stronger effect = lower value 1.01 | S. cerevisiae deletion strains, locus YBR279W, strain paf1, stronger effect = lower value 1.01 | S. cerevisiae deletion strains, locus YCL011C, strain gbp2, stronger effect = lower value 1.01 | S. cerevisiae deletion strains, locus YCL016C, strain dcc1, stronger effect = lower value 1.01 | S. cerevisiae deletion strains, locus YCL029C, strain bik1, stronger effect = lower value 1 | S. cerevisiae deletion strains, locus YCL061C, strain MRC1, stronger effect = lower value 1 | S. cerevisiae deletion strains, locus YCL069W, strain vba3, stronger effect = lower value 1.02 | S. cerevisiae deletion strains, locus YCR088W, strain abp1, stronger effect = lower value 1 | S. cerevisiae deletion strains, locus YDL005C, strain med2, stronger effect = lower value 1 | S. cerevisiae deletion strains, locus YDL035C, strain GPR1, stronger effect = lower value 0.987 | S. cerevisiae deletion strains, locus YDL040C, strain nat1, stronger effect = lower value 0.991 | S. cerevisiae deletion strains, locus YDL074C, strain BRE1, stronger effect = lower value 1.01 | S. cerevisiae deletion strains, locus YDL101C, strain DUN1, stronger effect = lower value 1.02 | S. cerevisiae deletion strains, locus YDL185W, strain tfp1, stronger effect = lower value 1.01 | S. cerevisiae deletion strains, locus YDL192W, strain arf1, stronger effect = lower value 0.994 | S. cerevisiae deletion strains, locus YDR001C, strain nth1, stronger effect = lower value 1 | S. cerevisiae deletion strains, locus YDR069C, strain doa4, stronger effect = lower value 0.992 | S. cerevisiae deletion strains, locus YDR101C, strain arx1, stronger effect = lower value 0.991 | S. cerevisiae deletion strains, locus YDR137W, strain rgp1, stronger effect = lower value 0.961 | S. cerevisiae deletion strains, locus YDR159W, strain sac3, stronger effect = lower value 0.998 | S. cerevisiae deletion strains, locus YDR162C, strain NBP2, stronger effect = lower value 0.995 | S. cerevisiae deletion strains, locus YDR195W, strain ref2 0.987 | S. cerevisiae deletion strains, locus YDR297W, strain sur2, stronger effect = lower value 1.01 | S. cerevisiae deletion strains, locus YDR318W, strain mcm21, stronger effect = lower value 1 | S. cerevisiae deletion strains, locus YDR334W, strain swr1, stronger effect = lower value 1 | S. cerevisiae deletion strains, locus YDR335W, strain msn5, stronger effect = lower value 1.01 | S. cerevisiae deletion strains, locus YDR388W, stronger effect = lower value 1.01 | S. cerevisiae deletion strains, locus YDR392W, strain spt3, stronger effect = lower value 0.979 | S. cerevisiae deletion strains, locus YDR502C, strain sam2, stronger effect = lower value 1.02 | S. cerevisiae deletion strains, locus YEL003W, strain gim4, stronger effect = lower value 1.01 | S. cerevisiae deletion strains, locus YEL037C, strain rad23, stronger effect = lower value 1.01 | S. cerevisiae deletion strains, locus YEL061C, strain CIN8 (second series), stronger effect = lower value 1.01 | S. cerevisiae deletion strains, locus YER015W, strain faa2, stronger effect = lower value 0.999 | S. cerevisiae deletion strains, locus YER016W, strain bim1, stronger effect = lower value 0.999 | S. cerevisiae deletion strains, locus YER110C, stronger effect = lower value 1.02 | S. cerevisiae deletion strains, locus YER111C, strain swi4, stronger effect = lower value 0.99 | S. cerevisiae deletion strains, locus YER155C, strain BEM2 (second series), stronger effect = lower value 1.01 | S. cerevisiae deletion strains, locus YER155C, strain BEM2, stronger effect = lower value 1.01 | S. cerevisiae deletion strains, locus YER167W, strain BCK2, stronger effect = lower value 1 | S. cerevisiae deletion strains, locus YFR010W, strain ubp6, stronger effect = lower value 1.02 | S. cerevisiae deletion strains, locus YGL078C, strain dbp3, stronger effect = lower value 1.02 | S. cerevisiae deletion strains, locus YGL086W, strain mad1, stronger effect = lower value 1 | S. cerevisiae deletion strains, locus YGL167C, strain pmr1, stronger effect = lower value 1.01 | S. cerevisiae deletion strains, locus YGL173C, strain kem1, stronger effect = lower value 1 | S. cerevisiae deletion strains, locus YGL227W, strain vid30, stronger effect = lower value 0.999 | S. cerevisiae deletion strains, locus YGL240W, strain doc1, stronger effect = lower value 0.989 | S. cerevisiae deletion strains, locus YGL248W, strain PDE1, stronger effect = lower value 1.01 | S. cerevisiae deletion strains, locus YGL253W, strain hxk2, stronger effect = lower value 1.03 | S. cerevisiae deletion strains, locus YGR078C, strain PAC10, stronger effect = lower value 1.02 | S. cerevisiae deletion strains, locus YGR135W, strain pre9, stronger effect = lower value 1.04 | S. cerevisiae deletion strains, locus YGR229C, strain SMI1, stronger effect = lower value 0.982 | S. cerevisiae deletion strains, locus YGR252W, strain gcn5, stronger effect = lower value 1.02 | S. cerevisiae deletion strains, locus YHR013C, strain ard1, stronger effect = lower value 1.01 | S. cerevisiae deletion strains, locus YHR027C, strain rpn1, stronger effect = lower value 0.994 | S. cerevisiae deletion strains, locus YHR030C, strain SLT2, stronger effect = lower value 0.959 | S. cerevisiae deletion strains, locus YHR079C, strain IRE1 (second series), stronger effect = lower value 1.01 | S. cerevisiae deletion strains, locus YHR079C, strain IRE1, stronger effect = lower value 0.95 | S. cerevisiae deletion strains, locus YHR094C, strain hxt1, stronger effect = lower value 1 | S. cerevisiae deletion strains, locus YHR129C, strain ARP1, stronger effect = lower value 1.01 | S. cerevisiae deletion strains, locus YHR142W, strain chs7, stronger effect = lower value 1.04 | S. cerevisiae deletion strains, locus YHR200W, strain rpn10, stronger effect = lower value 1 | S. cerevisiae deletion strains, locus YIL066C, strain RNR3, stronger effect = lower value 0.998 | S. cerevisiae deletion strains, locus YIL073C, strain SPO22, stronger effect = lower value 1.06 | S. cerevisiae deletion strains, locus YIL125W, strain kgd1, stronger effect = lower value 0.998 | S. cerevisiae deletion strains, locus YIR030C, strain dcg1, stronger effect = lower value 1 | S. cerevisiae deletion strains, locus YJL092W, strain hpr5, stronger effect = lower value 1 | S. cerevisiae deletion strains, locus YJL095W, strain BCK1 (second series), stronger effect = lower value 1 | S. cerevisiae deletion strains, locus YJL095W, strain BCK1, stronger effect = lower value 1.04 and 0.958 | S. cerevisiae deletion strains, locus YJL115W, strain asf1, stronger effect = lower value 1 | S. cerevisiae deletion strains, locus YJL129C, strain trk1, stronger effect = lower value 1.01 | S. cerevisiae deletion strains, locus YJL134W, strain LCB3, stronger effect = lower value 1 | S. cerevisiae deletion strains, locus YJL154C, strain vps35, stronger effect = lower value 1 | S. cerevisiae deletion strains, locus YJL164C, strain tpk1, stronger effect = lower value 1.02 | S. cerevisiae deletion strains, locus YJL166W, strain qcr8, stronger effect = lower value 1.01 | S. cerevisiae deletion strains, locus YJL168C, strain set2, stronger effect = lower value 1.01 | S. cerevisiae deletion strains, locus YJL187C, strain SWE1 (second series), stronger effect = lower value 1.03 | S. cerevisiae deletion strains, locus YJL187C, strain SWE1, stronger effect = lower value 1.01 | S. cerevisiae deletion strains, locus YJR066W, strain TOR1, stronger effect = lower value 0.91 | S. cerevisiae deletion strains, locus YJR075W, strain HOC1, stronger effect = lower value 1.01 | S. cerevisiae deletion strains, locus YKL009W, strain mrt4, stronger effect = lower value 0.965 | S. cerevisiae deletion strains, locus YKL068W, stronger effect = lower value 0.999 | S. cerevisiae deletion strains, locus YKL085W, strain MDH1 (second series), stronger effect = lower value 0.988 | S. cerevisiae deletion strains, locus YKL085W, strain MDH1, stronger effect = lower value 0.988 | S. cerevisiae deletion strains, locus YKL160W, strain elf1, stronger effect = lower value 1.01 | S. cerevisiae deletion strains, locus YKR001C, strain vps1, stronger effect = lower value 1.01 | S. cerevisiae deletion strains, locus YKR026C, strain gcn3, stronger effect = lower value 1.01 | S. cerevisiae deletion strains, locus YKR091W, strain srl3, stronger effect = lower value 1 | S. cerevisiae deletion strains, locus YLL001W, strain dnm1, stronger effect = lower value 1.01 | S. cerevisiae deletion strains, locus YLL026W, stronger effect = lower value 1 | S. cerevisiae deletion strains, locus YLL041C, strain sdh2, stronger effect = lower value 1.01 | S. cerevisiae deletion strains, locus YLR027C, strain aat2, stronger effect = lower value 1.02 | S. cerevisiae deletion strains, locus YLR039C, strain RIC1, stronger effect = lower value 0.974 | S. cerevisiae deletion strains, locus YLR058C, strain SHM2, stronger effect = lower value 1.01 | S. cerevisiae deletion strains, locus YLR102C, strain apc9, stronger effect = lower value 1 | S. cerevisiae deletion strains, locus YLR113W, strain HOG1, stronger effect = lower value 1.03 | S. cerevisiae deletion strains, locus YLR221C, strain rsa3, stronger effect = lower value 0.998 | S. cerevisiae deletion strains, locus YLR258W, strain gsy2, stronger effect = lower value 1.01 | S. cerevisiae deletion strains, locus YLR262C, strain YPT6 (second series), stronger effect = lower value 0.947 | S. cerevisiae deletion strains, locus YLR268W, strain sec22, stronger effect = lower value 0.989 | S. cerevisiae deletion strains, locus YLR320W, strain mms22, stronger effect = lower value 1.01 | S. cerevisiae deletion strains, locus YLR342W, strain FKS1 (second series), stronger effect = lower value 1 | S. cerevisiae deletion strains, locus YLR342W, strain FKS1, stronger effect = lower value 1 | S. cerevisiae deletion strains, locus YLR357W, strain rsc2, stronger effect = lower value 0.991 | S. cerevisiae deletion strains, locus YLR370C, strain arc18, stronger effect = lower value 1.01 | S. cerevisiae deletion strains, locus YLR371W, strain rom2, stronger effect = lower value 1 | S. cerevisiae deletion strains, locus YLR384C, strain iki3, stronger effect = lower value 1.02 | S. cerevisiae deletion strains, locus YLR418C, strain cdc73, stronger effect = lower value 1.04 | S. cerevisiae deletion strains, locus YML016C, strain PPZ1, stronger effect = lower value 0.997 | S. cerevisiae deletion strains, locus YML032C, strain rad52, stronger effect = lower value 1.01 | S. cerevisiae deletion strains, locus YML120C, strain ndi1, stronger effect = lower value 1 | S. cerevisiae deletion strains, locus YML124C, strain tub3, stronger effect = lower value 1.01 | S. cerevisiae deletion strains, locus YMR058W, strain fet3, stronger effect = lower value 1.01 | S. cerevisiae deletion strains, locus YMR078C, strain ctf18, stronger effect = lower value 1.01 | S. cerevisiae deletion strains, locus YMR125W, strain sto1, stronger effect = lower value 1 | S. cerevisiae deletion strains, locus YMR129W, stronger effect = lower value 1.01 | S. cerevisiae deletion strains, locus YMR205C, strain PFK2, stronger effect = lower value 1 | S. cerevisiae deletion strains, locus YMR223W, strain ubp8, stronger effect = lower value 1 | S. cerevisiae deletion strains, locus YMR231W, strain pep5, stronger effect = lower value 0.973 | S. cerevisiae deletion strains, locus YMR307W, strain GAS1, stronger effect = lower value 1.05 | S. cerevisiae deletion strains, locus YNL067W, strain RPL9B, stronger effect = lower value 1.03 | S. cerevisiae deletion strains, locus YNL071W, strain lat1, stronger effect = lower value 1.01 | S. cerevisiae deletion strains, locus YNL128W, strain TEP1, stronger effect = lower value 0.995 | S. cerevisiae deletion strains, locus YNL183C, strain NPR1, stronger effect = lower value 0.927 | S. cerevisiae deletion strains, locus YNL209W, strain ssb2, stronger effect = lower value 1 | S. cerevisiae deletion strains, locus YNL233W, strain BNI4, stronger effect = lower value 0.995 | S. cerevisiae deletion strains, locus YNL248C, strain rpa49, stronger effect = lower value 1 | S. cerevisiae deletion strains, locus YNL250W, strain rad50, stronger effect = lower value 1.03 | S. cerevisiae deletion strains, locus YNL271C, strain bni1, stronger effect = lower value 1 | S. cerevisiae deletion strains, locus YNL298W, strain CLA4, stronger effect = lower value 1.02 | S. cerevisiae deletion strains, locus YNL307C, strain MCK1, stronger effect = lower value 1 | S. cerevisiae deletion strains, locus YNL322C, strain KRE1 (second series), stronger effect = lower value 0.999 | S. cerevisiae deletion strains, locus YNR049C, strain mso1, stronger effect = lower value 1.01 | S. cerevisiae deletion strains, locus YNR052C, strain pop2, stronger effect = lower value 1.01 | S. cerevisiae deletion strains, locus YOL012C, strain htz1 1.11 | S. cerevisiae deletion strains, locus YOL147C, strain pex11, stronger effect = lower value 1 | S. cerevisiae deletion strains, locus YOR001W, strain rrp6, stronger effect = lower value 1.01 | S. cerevisiae deletion strains, locus YOR061W, strain CKA2, stronger effect = lower value 0.995 | S. cerevisiae deletion strains, locus YOR069W, strain VPS5, stronger effect = lower value 1.01 | S. cerevisiae deletion strains, locus YOR070C, strain gyp1, stronger effect = lower value 1.01 | S. cerevisiae deletion strains, locus YOR080W, strain dia2, stronger effect = lower value 0.996 | S. cerevisiae deletion strains, locus YOR083W, strain WHI5, stronger effect = lower value 1 | S. cerevisiae deletion strains, locus YOR106W, strain vam3, stronger effect = lower value 1.02 | S. cerevisiae deletion strains, locus YOR136W, strain idh2, stronger effect = lower value 0.994 | S. cerevisiae deletion strains, locus YOR144C, strain elg1, stronger effect = lower value 1.01 | S. cerevisiae deletion strains, locus YOR184W, strain ser1, stronger effect = lower value 0.983 | S. cerevisiae deletion strains, locus YOR231W, strain MKK1, stronger effect = lower value 0.973 | S. cerevisiae deletion strains, locus YOR265W, strain rbl2, stronger effect = lower value 0.999 | S. cerevisiae deletion strains, locus YOR270C, strain vph1, stronger effect = lower value 1.03 | S. cerevisiae deletion strains, locus YOR290C, strain snf2, stronger effect = lower value 0.978 | S. cerevisiae deletion strains, locus YOR316C, strain cot1, stronger effect = lower value 1 | S. cerevisiae deletion strains, locus YPL051W, strain arl3, stronger effect = lower value 1 | S. cerevisiae deletion strains, locus YPL078C, strain atp4, stronger effect = lower value 1.04 | S. cerevisiae deletion strains, locus YPL106C, strain sse1, stronger effect = lower value 1.01 | S. cerevisiae deletion strains, locus YPL240C, strain hsp82, stronger effect = lower value 1 | S. cerevisiae deletion strains, locus YPL241C, strain CIN2, stronger effect = lower value 0.998 | S. cerevisiae deletion strains, locus YPL256C, strain CLN2, stronger effect = lower value 0.943 | S. cerevisiae deletion strains, locus YPR119W, strain clb2, stronger effect = lower value 1.01 | S. cerevisiae deletion strains, locus YPR141C, strain kar3, stronger effect = lower value 1.01 | S. cerevisiae deletion strains, locus YPR163C, strain tif3, stronger effect = lower value 1 | S. cerevisiae deletion strains, locus YPR167C, strain met16, stronger effect = lower value 0.995 | S. cerevisiae deletion strains, strain wtn01, stronger effect = lower value 0.993 | S. cerevisiae strains, strain wild type, stronger effect = lower value 0.978
